This is an account of results in PubChem BioAssay AID2289 (National Center for Advancing Translational Sciences (NCATS), 2010).

Molecules are shown by their SMILES. In all, about 340,000 compounds went through this assay and about 3,300 (0.97%) were called active. About 9% were inconclusive and are not listed. Calls come from the whole dose curve; as a rule, active = well fitted inhibition curve with a large enough effect; inconclusive = small, poorly fitted or top-dose-only effect, or effect the other way; inactive = flat fitted curve, though single readings scatter. Some of the results follow.
Potency is the fitted concentration of half-maximal effect.

This assay can be described thus: qHTS Assay for Modulators of miRNAs and/or Inhibitors of miR-21. Note: nearly all actives have a fitted effect of over 55% in size. To be noted: HeLa miR-21-FLuc reporter, luciferase luminescence, 48 h; actives lower the signal. A digest of the protocol: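 HeLa miR-21-FLuc reporter line, endogenous miR-21; 2000 cells/well in DMEM/10% FBS; compound titration up to ~40uM final, 48 h, 37 degree Celsius; luciferase detection reagent, 15 min lysis, CCD luminescence.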
Regarding `Cc1ccc(NC(=O)NCc2c(C)nn(C)c2C)cc1Cl`, the Potency is 5.21 µM (active).
For `O=C1/C(=C/c2ccccc2)CCCc2ccccc21` the value was 7.36 µM (active); for `N=C1C(c2nc3ccccc3[nH]2)=C(O)CN1c1ccc(F)cc1`, 14.7 µM (active).
The result for `CC(=O)Nc1ccc(-c2nc3ccc(NC(C)=O)cc3o2)cc1` reads 3.69 µM (active).
As to `COc1ccccc1C(=O)Nc1ccc2c(c1)OCO2`, the Potency is 9.27 µM (active).
For `Cc1c(/C=C/C(=O)c2cccs2)cnn1C`, the Potency was 14.7 µM (active).
In the case of `CCCc1cc(C(=O)Nc2ccc(CC)cc2)no1`, the Potency was 5.21 µM (active).
With `C=CCN1C(=O)C(=O)N(Cc2nc3ccccc3s2)C1=O`, the Potency was 11.7 µM (active).
On to `Brc1ccc(-c2ncc3ccccn23)cc1`, for which the Potency was 7.36 µM (active).
Take `COc1ccccc1C(=O)N/N=C/c1ccc2c(c1)OCO2`: the Potency was 3.29 µM (active).
`Cc1cc2c([nH]c3ccccc32)c2c1OC(C)(C)C=C2`: the Potency was 3.69 µM (active).
On to `CC(=O)Nc1cc2nn(-c3ccccc3)nc2cc1Cl`, for which the Potency is 0.464 µM (active).
As for `COc1ccc(NC(=O)CCCn2c(=O)c3cccn3c3ccccc32)c(OC)c1`, the Potency is 2.07 µM (active).
Consider `CCCSc1nsc(NC(=O)CC)n1`, for which the Potency is 0.521 µM (active).
On to `C/C(=N\Nc1ccc(C)c(Cl)c1)c1cccnc1`, for which the Potency is 13.1 µM (active).
For the compound `CC(C)CN1CCc2nc(Nc3ccc(F)cc3F)ncc2C1`, the Potency was 7.36 µM (active).
Take `CC/C(=N/NC(=O)c1ccccc1)c1ccc(OCCN2CCOCC2)cc1`: the Potency was 2.93 µM (active).
`O=C(NNc1nc2ccccc2s1)Nc1ccccc1`: the Potency was 4.65 µM (active).
Turning to `O=C(NC(=S)NC1CCCCCC1)c1cncc(Br)c1`, the Potency was 9.27 µM (active).
On to `C/C(=N\Nc1nncc2ccccc12)c1cccc(OC(F)F)c1`, for which the Potency was 0.414 µM (active).
In the case of `COc1n[nH]c(C(=O)Nc2nc3ccccc3s2)c1[N+](=O)[O-]`, the Potency was 6.56 µM (active).
The result for `Cc1ccc(N=c2sc(C)c(C)n2C)cc1` reads 11.7 µM (active); that for `COc1ccccc1C(=O)N/N=C/c1cnc2ccccc2n1`, 11.7 µM (active); that for `Nc1nnc(-c2ccc(Cl)cc2Cl)s1`, 8.26 µM (active).
Take `C/C(=N\NC(=O)c1sccc1C)c1cccnc1`: the Potency was 4.14 µM (active).
For `Cc1ccc2oc(C(=O)Nc3nonc3C)c(C)c2c1` the value was 4.65 µM (active).
For the compound `C/C(=N\Nc1nncc2ccccc12)c1ccc(OCC(=O)N(C)C)cc1`, the Potency is 4.65 µM (active).
Regarding `COc1c(O)cc2oc(-c3ccc(O)cc3)cc(=O)c2c1O`, the Potency is 2.33 µM (active).
For `Cc1ccc(/C(N)=N/OC(=O)c2ccc3c(c2)OCO3)cc1` the value was 0.464 µM (active); for `COc1ccccc1C(=O)Nc1nc2cc3c(cc2s1)OCO3`, 0.736 µM (active); for `Cc1ccc(NC(=O)Nc2ccc3c(c2)OCO3)cc1F`, 0.736 µM (active).
As to `Cc1cc(C)n(-c2nnc(NC34CC5CC(CC(C5)C3)C4)nn2)n1`, the Potency was 5.21 µM (active).
For the compound `Fc1ccc(-c2cc(-c3nc(-c4ccccc4)no3)[nH]n2)cc1`, the Potency was 5.85 µM (active).
Turning to `CCC(=O)NC(=S)Nc1ccc(-c2nc3ccc(C)cc3s2)cc1`, the Potency was 8.26 µM (active).
Take `COc1ccc(OCCSc2nc(N)cc(N)n2)cc1`: the Potency was 3.29 µM (active).
The result for `O=C(NCCc1ccccc1)c1cc(-c2ccco2)on1` reads 3.29 µM (active); that for `Fc1ccccc1-c1nc(-c2ccccc2)no1`, 1.17 µM (active); that for `COc1cccc(NCCC(=O)c2cccc([N+](=O)[O-])c2)c1`, 13.1 µM (active).
For `CC(=O)Nc1nnc(COc2ccc(Cl)cc2)s1`, the Potency was 3.29 µM (active).
For `Cn1c(CNc2ccc(O)cc2)nc2ccccc21` the value was 16.5 µM (active); for `CSc1nnc(-c2cc3c(s2)-c2ccccc2CC3)o1`, 1.17 µM (active); for `Cc1cc(NC(=O)c2ccco2)ccc1-n1cnnn1`, 7.36 µM (active).
The result for `O=C(NNc1nc2cc3c(cc2s1)OCO3)c1ccccc1` reads 13.1 µM (active); that for `COc1ccc(NC(=S)N/C(=N/CS(=O)(=O)c2ccccc2)c2ccccc2)cc1`, 5.21 µM (active); that for `COc1ccc(/C(C)=N/Nc2nncc3ccccc23)cc1`, 0.826 µM (active).
The result for `COc1ccccc1N1CCN(C(=O)c2nc(-c3ccc(C)cc3)n3c2CCCCC3)CC1` reads 1.47 µM (active); that for `O=C(Nc1ccccc1O)c1cc2cc(Br)ccc2oc1=O`, 0.521 µM (active).
`O=C(Nc1ccc(-c2nc3cc(Cl)ccc3o2)cc1)C1CCCO1` (stereo not drawn): the Potency is 0.656 µM (active).
The result for `CCCCNC(=O)c1cccc(NC(=O)c2nsc3ccccc23)c1` reads 2.93 µM (active).
`c1ccc(Cc2nnc3sc(-c4ccc5c(c4)OCCO5)nn23)cc1`: the Potency is 14.7 µM (active).
Regarding `Cc1ccc(Nc2nc(N)c([N+](=O)[O-])c(NCc3ccco3)n2)cc1`, the Potency was 18.5 µM (active).
For the compound `O=C(Nc1ccc(N2CCCC2)cc1)c1cccc(Cl)c1`, the Potency is 0.329 µM (active).
With `COc1ccc(C(=O)Nc2ccc(N3CCCC3)cc2)cc1OC`, the Potency was 4.65 µM (active).
Regarding `CCC(C)(C)c1ccc2c(c1)C(=O)c1ccccc1C2=O`, the Potency was 1.65 µM (active).
For `Nc1ccc(SCc2nc3cccc4c3n2CCC4)cc1`, the Potency is 14.7 µM (active).
With `O=C(Nc1ccccc1)OCCOc1ccccc1`, the Potency was 3.69 µM (active).
As to `COc1ccc(C(=O)NCCSC2CCCCC2)cc1`, the Potency was 7.36 µM (active).
As to `CCCCOC(=O)Oc1ccc2c(=O)c(Oc3cccc(C)c3)coc2c1`, the Potency was 18.5 µM (active).
For `N/C(CS(=O)(=O)c1ccccn1)=N\OC(=O)c1ccccc1Cl` the value was 4.65 µM (active); for `COc1ccc(C2=NN(C(=O)c3ccccc3C(=O)O)C(c3ccccc3O)C2)cc1` (stereo not drawn), 5.85 µM (active).
For the compound `Cc1cc(C(=O)COC(=O)c2ccc(O)cc2)c(C)n1Cc1ccco1`, the Potency was 1.85 µM (active).
On to `CCOC(=O)c1sc2nc(-c3cccnc3)ccc2c1N`, for which the Potency was 0.369 µM (active).
As for `COc1ccc(-c2nnc3c4ccccc4c(C)nn23)cc1`, the Potency is 8.26 µM (active).
In the case of `COc1ccc(NC(=S)N2CCc3ccccc32)cc1OC`, the Potency is 16.5 µM (active).
The result for `COCC(=O)Nc1ccc(OCc2ccccc2)cc1` reads 11.7 µM (active); that for `Cc1ccc(OCC(=O)Nc2cccc(C(=O)OCc3cc(=O)n4nc(C)sc4n3)c2)cc1`, 0.736 µM (active).
With `Cc1c(-c2ccc(Br)cc2)nc2ccccn12`, the Potency was 1.47 µM (active).
As to `CCOC(=O)c1oc2c(c1C)/C(=N/O)CCC2`, the Potency is 11.7 µM (active).
In the case of `COc1cccc(C(=O)Nc2ccc3c(c2)C(=O)c2ccccc2C3=O)c1`, the Potency was 2.93 µM (active).
`O=C(O)c1cc(N/N=C/c2cccnc2)ccc1Cl`: the Potency was 14.7 µM (active).
Take `Cc1ccc(/C=N/NC(=S)N2CCOCC2)cc1`: the Potency is 13.1 µM (active).
Regarding `COc1ccccc1Nc1ncc2c(n1)CCN(CC(C)C)C2`, the Potency is 6.56 µM (active).
As for `O=C(NC(=S)Nc1ccc2c(c1)C(=O)c1ccccc1C2=O)c1ccc(F)cc1`, the Potency is 2.93 µM (active).
Take `O=C(O)c1cnn(-c2nc(-c3ccc(F)cc3)cs2)c1C(F)(F)F`: the Potency is 14.7 µM (active).
For the compound `Cc1cc(N2CCN(C)CC2)nc2ccc(NC(=O)Nc3ccccc3Cl)cc12`, the Potency was 0.585 µM (active).
For `CCN(CC)S(=O)(=O)c1nnc(NC(=O)COc2ccc(Cl)cc2)s1` the value was 0.521 µM (active); for `CCN(CC)C(=O)c1sc2nc(-c3ccccc3)ccc2c1N`, 1.47 µM (active); for `C=CCn1c2ccccc2c(=O)c2cc(C#CC3(O)CCCCC3)ccc21`, 0.414 µM (active).
The result for `Cc1cc(C(=O)COC(=O)c2cc(Cl)ccc2N)c(C)n1Cc1ccco1` reads 2.93 µM (active); that for `COc1ccccc1Oc1ncnc2c1cnn2-c1ccccc1`, 5.85 µM (active).
For the compound `COC(=O)/C(=C/c1cccc([N+](=O)[O-])c1)NC(=O)c1ccc(OC)cc1`, the Potency was 5.21 µM (active).
For `COc1ccc(-c2noc(-c3cccc(OC)c3OC)n2)cc1OC` the value was 2.93 µM (active); for `CCc1ccc(O)c(-c2cc(C(=O)Nc3cccnc3)[nH]n2)c1`, 2.33 µM (active); for `Cc1ccc(OCC(=O)O/N=C(\N)c2ccccn2)cc1`, 3.29 µM (active).
Regarding `CC(NC(=O)c1cc(COc2ccccc2)on1)c1nccs1` (stereo not drawn), the Potency is 2.07 µM (active).
Consider `Fc1ccccc1-n1ncc2c1ncn1nc(-c3ccccc3Cl)nc21`, for which the Potency is 0.736 µM (active).
For the compound `COc1cccc(/C=N/n2c(=O)[nH]c3ccccc32)c1OC`, the Potency was 8.26 µM (active).
For the compound `Cc1ccccc1Nc1c(-c2ccc(N3CCOCC3)cc2)nc2cnccn12`, the Potency was 4.65 µM (active).
On to `COc1ccc(-c2cc3ccc(OCC(C)=O)cc3oc2=O)cc1OC`, for which the Potency was 3.69 µM (active).
For `Fc1cccc(Cl)c1CSc1nnc(-c2ccncc2)o1` the value was 14.7 µM (active).
Regarding `Cc1ccc(/C=N/Nc2cccc(C(=O)O)c2)s1`, the Potency was 0.104 µM (active).
Consider `Cc1cccc(OCC(=O)O/N=C(\N)c2ccccn2)c1C`, for which the Potency is 6.56 µM (active).
Consider `S=C(N=Nc1ccccc1)NNc1ccccc1`, for which the Potency is 5.21 µM (active).
As to `Oc1ccc(-c2csc(NCc3ccco3)n2)cc1`, the Potency was 4.65 µM (active).
For `NS(=O)(=O)c1cccc(NC(=O)CCSc2ccccc2Cl)c1`, the Potency was 10.4 µM (active).
For `Cc1nc2cc(-c3ccc(Cl)cc3)nn2c(NCCN(C)C)c1C`, the Potency was 5.85 µM (active).
For `CN(C)CCCNc1cc(C(C)(C)C)nc2c(-c3ccccc3)cnn12`, the Potency was 2.93 µM (active).
As for `Cc1sc(NC(=O)c2ccccc2F)c(CN2CCCCC2C)c1C` (stereo not drawn), the Potency is 2.07 µM (active).
The result for `CCN(CC)c1nc(C)nc2c1cnn2CCc1ccccc1` reads 5.85 µM (active); that for `O=C(NC1CCCCC1)c1ccc(-c2ccccc2[N+](=O)[O-])o1`, 1.17 µM (active); that for `CCOC(=O)C1CCCN(C(=O)CCc2nnc(-c3ccc(C(C)=O)s3)o2)C1` (stereo not drawn), 3.29 µM (active).
For the compound `Cc1cccc(OCCn2c(=O)sc3ccccc32)c1`, the Potency was 5.21 µM (active).
With `CCOC(=O)c1c(N)sc(-c2ccccc2)c1C`, the Potency was 11.7 µM (active).
For `O=C(COc1ccccc1F)Nc1ccc(-c2nc3ccccc3s2)cc1`, the Potency is 1.47 µM (active).
For the compound `CCOC(=O)/C=C(\C)N1N=C(c2ccccc2)CC1c1ccccc1` (stereo not drawn), the Potency was 2.33 µM (active).
Regarding `S=C(c1ccc(-c2ccccc2Cl)o1)N1CCCCC1`, the Potency was 3.29 µM (active).
Consider `Cc1ccc(-n2ncc3c(SCc4ccccc4)ncnc32)cc1`, for which the Potency is 3.29 µM (active).
For `Cc1cc2nc(-c3cccc(NC(=O)COc4ccc(C(C)C)cc4)c3)oc2cc1C`, the Potency was 0.369 µM (active).
